# Measured values reported in the supplement of paper PMC5641865, “A screen for kinase inhibitors identifies antimicrobial imidazopyridine aminofurazans as specific inhibitors of the Listeria monocytogenes PASTA kinase PrkA” (The Journal of Biological Chemistry, 2017).
# ± gives the standard deviation of the averaged measurements.
# Test system: Listeria monocytogenes 10403S
# Experiment: growth inhibition relative to ceftriaxone-alone control; higher = stronger potentiation of ceftriaxone growth inhibition
# Details: 10 µM; ceftriaxone 1 ug/ml; 12 h
# 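Note: End-point A600 read in BHI broth at 37 °C with 2% DMSO, inhibition computed as (1 − OD with compound plus ceftriaxone ÷ OD with ceftriaxone only) × 100.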
row,Compound,growth inhibition [%]
1,CCC(=O)Nc1ccc(C)c(-c2ccc(C(=O)NCC3CC3)cc2)c1,-2.46 ± 1.9
2,CCCNC(=O)Nc1ccc(Oc2ncnc3cc(OC)c(OC)cc23)cc1Cl,12.7 ± 1.9
3,Cc1nn(C)c2cc(N(C)c3ccnc(Nc4cccc(S(N)(=O)=O)c4)n3)ccc12,10.1 ± 1.2
4,CC(C)c1ccc(-c2cc(-c3c[nH]nc3-c3ccccn3)ccn2)cc1,-6.81 ± 3
5,OCc1ccc(-c2nc(-c3ccc4c(c3)OCO4)c(-c3ccccn3)[nH]2)cc1,7.68 ± 2.9
6,COc1ccc(-c2cc3c(N)ncnc3o2)cc1,-3.61 ± 1.9
7,C=CC(=O)Nc1cccc(Oc2nc(Nc3ccc(N4CCN(C)CC4)cc3OC)ncc2Cl)c1,-1.74 ± 9.7
8,O=c1cc(N2CCOCC2)oc2c(-c3ccccc3)cccc12,27.4 ± 29
9,O=C1Nc2ccc(-c3cccnc3)cc2C1=Cc1cc(Br)c(O)c(Br)c1,22.1 ± 2.9
10,CCS(=O)(=O)c1ccc(OC)c(Nc2ncc(-c3cccc(F)c3)o2)c1,2.54 ± 2.8
11,O=C(Nc1ccc(OC(F)(F)F)cc1)c1sccc1NCc1ccnc2ccccc12,35.9 ± 3.9
12,N#Cc1c(NC(=O)c2cccc3ccccc23)sc2c1CCCC2,-6.35 ± 1.2
13,CCCCCCCCCCCCc1ccc(S(=O)(=O)Nc2nncs2)cc1,93.5 ± 11
14,CNC(=O)c1cccc(C#Cc2cncnc2Nc2ccc(OCc3cccc(F)c3)c(Cl)c2)c1,-0.177 ± 4.2
15,CCn1c(-c2nonc2N)nc2cnc(Oc3cccc(NC(=O)c4ccc(N(C)C)cc4)c3)cc21,-5.93 ± 1.5
16,[O-][S+]1CCN(Cc2ccc(-c3ccc4ncnc(Nc5ccc(OCc6ccccc6)c(F)c5)c4c3)o2)CC1,2.23 ± 7.9
17,N#C/C(=C\c1ccc(O)c(O)c1)C(=O)NCc1ccccc1,28.7 ± 25
18,CCCN1CCC(c2ccc(Nc3nc(Nc4cc(F)ccc4C(N)=O)c4cc[nH]c4n3)c(OC)c2)CC1,-8.21 ± 4.5
19,COc1cccc(/C=N/Nc2ncnc3c2cnn3-c2cccc(OC)c2)c1,-3.29 ± 11
20,Cc1cc(Cl)cc2c1NC(=O)C2=NNc1ccc(S(N)(=O)=O)cc1,-9.29 ± 7.3
21,Nc1nc(-c2ccccn2)c(-c2ccc3ncccc3n2)s1,0.104 ± 3
22,Clc1ccc(C2(c3ccc(-c4cn[nH]c4)cc3)CCNCC2)cc1,100 ± 1.4
23,CCN1CCC(C(=O)Nc2n[nH]c3nnc(-c4cccc(F)c4F)cc23)CC1,0.339 ± 3.9
